Experimental data reported in PubChem BioAssay AID1159580 (chemical genetic matrix, 2015).
In all, about 5,500 compounds went through this assay and about 2,000 (36%) were called active. Inconclusive results (about 18%) are left out. Cut-off read from the data, not from the text of the source: active = normalized growth mostly below about 0.91 (no sharp cut-off); inconclusive = no clear call, values can overlap the other calls; inactive = mostly above about 0.92. The list shows a part of the results.

Assay: chemical genetic growth profiling, strain panel (AID 1159580);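 note: tested at 20 µM; growth read once vehicle control cultures reached saturation at 30 °C; 1 = growth at the plate median or of vehicle wells; lower values mean less growth of the strain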
Details: growth OD

Measured: normalized growth

C/C=C/c1ccc2c(c1)OCO2
inactive: S. cerevisiae deletion strains, locus YJR075W, strain HOC1, stronger effect = lower value 1.01 | S. cerevisiae deletion strains, locus YKL009W, strain mrt4, stronger effect = lower value 1.02 | S. cerevisiae deletion strains, locus YKL068W, stronger effect = lower value 1 | S. cerevisiae deletion strains, locus YKL085W, strain MDH1 (second series), stronger effect = lower value 1.01 | S. cerevisiae deletion strains, locus YKL085W, strain MDH1, stronger effect = lower value 1.01 | S. cerevisiae deletion strains, locus YKL160W, strain elf1, stronger effect = lower value 1 | S. cerevisiae deletion strains, locus YKL190W, strain CNB1, stronger effect = lower value 1.01 | S. cerevisiae deletion strains, locus YKR001C, strain vps1, stronger effect = lower value 1.05 | S. cerevisiae deletion strains, locus YKR026C, strain gcn3, stronger effect = lower value 0.997 | S. cerevisiae deletion strains, locus YKR091W, strain srl3, stronger effect = lower value 1.01 | S. cerevisiae deletion strains, locus YLL001W, strain dnm1, stronger effect = lower value 1.01 | S. cerevisiae deletion strains, locus YLL026W, stronger effect = lower value 1.02 | S. cerevisiae deletion strains, locus YLL041C, strain sdh2, stronger effect = lower value 1.02 | S. cerevisiae deletion strains, locus YLR027C, strain aat2, stronger effect = lower value 1.02 | S. cerevisiae deletion strains, locus YLR039C, strain RIC1, stronger effect = lower value 1.07 | S. cerevisiae deletion strains, locus YLR058C, strain SHM2, stronger effect = lower value 1.01 | S. cerevisiae deletion strains, locus YLR102C, strain apc9, stronger effect = lower value 1.01 | S. cerevisiae deletion strains, locus YLR113W, strain HOG1, stronger effect = lower value 0.976 | S. cerevisiae deletion strains, locus YLR221C, strain rsa3, stronger effect = lower value 0.994 | S. cerevisiae deletion strains, locus YLR258W, strain gsy2, stronger effect = lower value 1.02 | S. cerevisiae deletion strains, locus YLR262C, strain YPT6 (second series), stronger effect = lower value 1 | S. cerevisiae deletion strains, locus YLR262C, strain YPT6, stronger effect = lower value 1.05 | S. cerevisiae deletion strains, locus YLR268W, strain sec22, stronger effect = lower value 1.04 | S. cerevisiae deletion strains, locus YLR320W, strain mms22, stronger effect = lower value 1.01 | S. cerevisiae deletion strains, locus YLR330W, strain CHS5, stronger effect = lower value 1.02 | S. cerevisiae deletion strains, locus YLR342W, strain FKS1 (second series), stronger effect = lower value 1.03 | S. cerevisiae deletion strains, locus YLR342W, strain FKS1, stronger effect = lower value 1.02 | S. cerevisiae deletion strains, locus YLR357W, strain rsc2, stronger effect = lower value 1.03 | S. cerevisiae deletion strains, locus YLR370C, strain arc18, stronger effect = lower value 1.02 | S. cerevisiae deletion strains, locus YLR371W, strain rom2, stronger effect = lower value 1.01 | S. cerevisiae deletion strains, locus YLR384C, strain iki3, stronger effect = lower value 1.03 | S. cerevisiae deletion strains, locus YLR418C, strain cdc73, stronger effect = lower value 1 | S. cerevisiae deletion strains, locus YML016C, strain PPZ1, stronger effect = lower value 1.01 | S. cerevisiae deletion strains, locus YML032C, strain rad52, stronger effect = lower value 0.996 | S. cerevisiae deletion strains, locus YML120C, strain ndi1, stronger effect = lower value 1.03 | S. cerevisiae deletion strains, locus YML124C, strain tub3, stronger effect = lower value 1 | S. cerevisiae deletion strains, locus YMR058W, strain fet3, stronger effect = lower value 1.02 | S. cerevisiae deletion strains, locus YMR078C, strain ctf18, stronger effect = lower value 1.01 | S. cerevisiae deletion strains, locus YMR125W, strain sto1, stronger effect = lower value 1.03 | S. cerevisiae deletion strains, locus YMR129W, stronger effect = lower value 1.02 | S. cerevisiae deletion strains, locus YMR205C, strain PFK2, stronger effect = lower value 1.02 | S. cerevisiae deletion strains, locus YMR223W, strain ubp8, stronger effect = lower value 0.99 | S. cerevisiae deletion strains, locus YMR231W, strain pep5, stronger effect = lower value 1.02 | S. cerevisiae deletion strains, locus YMR263W, strain SAP30, stronger effect = lower value 1.01 | S. cerevisiae deletion strains, locus YMR307W, strain GAS1, stronger effect = lower value 0.986 | S. cerevisiae deletion strains, locus YNL067W, strain RPL9B, stronger effect = lower value 1.01 | S. cerevisiae deletion strains, locus YNL071W, strain lat1, stronger effect = lower value 1.02 | S. cerevisiae deletion strains, locus YNL153C, strain GIM3, stronger effect = lower value 1.03 | S. cerevisiae deletion strains, locus YNL183C, strain NPR1, stronger effect = lower value 0.948 | S. cerevisiae deletion strains, locus YNL209W, strain ssb2, stronger effect = lower value 1.02 | S. cerevisiae deletion strains, locus YNL233W, strain BNI4, stronger effect = lower value 1.02 | S. cerevisiae deletion strains, locus YNL248C, strain rpa49, stronger effect = lower value 0.998 | S. cerevisiae deletion strains, locus YNL250W, strain rad50, stronger effect = lower value 1.01 | S. cerevisiae deletion strains, locus YNL271C, strain bni1, stronger effect = lower value 1.01 | S. cerevisiae deletion strains, locus YNL298W, strain CLA4, stronger effect = lower value 1.01 | S. cerevisiae deletion strains, locus YNL307C, strain MCK1, stronger effect = lower value 1.02 | S. cerevisiae deletion strains, locus YNL322C, strain KRE1 (second series), stronger effect = lower value 1.02 | S. cerevisiae deletion strains, locus YNL322C, strain KRE1, stronger effect = lower value 1.01 | S. cerevisiae deletion strains, locus YNR049C, strain mso1, stronger effect = lower value 1.02 | S. cerevisiae deletion strains, locus YNR052C, strain pop2, stronger effect = lower value 0.996 | S. cerevisiae deletion strains, locus YOL006C, strain TOP1, stronger effect = lower value 1.16 | S. cerevisiae deletion strains, locus YOL012C, strain htz1 1.12 | S. cerevisiae deletion strains, locus YOL147C, strain pex11, stronger effect = lower value 1 | S. cerevisiae deletion strains, locus YOR001W, strain rrp6, stronger effect = lower value 1.01 | S. cerevisiae deletion strains, locus YOR061W, strain CKA2, stronger effect = lower value 1.01 | S. cerevisiae deletion strains, locus YOR069W, strain VPS5, stronger effect = lower value 1.01 | S. cerevisiae deletion strains, locus YOR070C, strain gyp1, stronger effect = lower value 1.02 | S. cerevisiae deletion strains, locus YOR080W, strain dia2, stronger effect = lower value 1.03 | S. cerevisiae deletion strains, locus YOR083W, strain WHI5, stronger effect = lower value 0.993 | S. cerevisiae deletion strains, locus YOR106W, strain vam3, stronger effect = lower value 1.01 | S. cerevisiae deletion strains, locus YOR136W, strain idh2, stronger effect = lower value 0.999 | S. cerevisiae deletion strains, locus YOR144C, strain elg1, stronger effect = lower value 0.998 | S. cerevisiae deletion strains, locus YOR184W, strain ser1, stronger effect = lower value 0.994 | S. cerevisiae deletion strains, locus YOR231W, strain MKK1, stronger effect = lower value 0.959 | S. cerevisiae deletion strains, locus YOR265W, strain rbl2, stronger effect = lower value 1.02 | S. cerevisiae deletion strains, locus YOR270C, strain vph1, stronger effect = lower value 1.03 | S. cerevisiae deletion strains, locus YOR290C, strain snf2, stronger effect = lower value 0.999 | S. cerevisiae deletion strains, locus YOR316C, strain cot1, stronger effect = lower value 1.01 | S. cerevisiae deletion strains, locus YPL051W, strain arl3, stronger effect = lower value 1.01 | S. cerevisiae deletion strains, locus YPL055C, strain LGE1, stronger effect = lower value 1.03 | S. cerevisiae deletion strains, locus YPL078C, strain atp4, stronger effect = lower value 1.01 | S. cerevisiae deletion strains, locus YPL106C, strain sse1, stronger effect = lower value 1 | S. cerevisiae deletion strains, locus YPL240C, strain hsp82, stronger effect = lower value 1.02 | S. cerevisiae deletion strains, locus YPL241C, strain CIN2, stronger effect = lower value 1.01 | S. cerevisiae deletion strains, locus YPL256C, strain CLN2, stronger effect = lower value 0.962 | S. cerevisiae deletion strains, locus YPR119W, strain clb2, stronger effect = lower value 1.01 | S. cerevisiae deletion strains, locus YPR141C, strain kar3, stronger effect = lower value 1.01 | S. cerevisiae deletion strains, locus YPR163C, strain tif3, stronger effect = lower value 1 | S. cerevisiae deletion strains, locus YPR167C, strain met16, stronger effect = lower value 1.02 | S. cerevisiae deletion strains, strain wtn01, stronger effect = lower value 1.06 | S. cerevisiae strains, strain wild type, stronger effect = lower value 1.01
